Data published in publication PMC7862700, “An all-to-all approach to the identification of sequence-specific readers for epigenetic DNA modifications on cytosine”.

How the values were obtained:
Test in all cases: DAPPL (digital affinity profiling via proximity ligation, sequencing); 10 mM Tris-HCl pH 7.5, 50 mM NaCl, 1 mM DTT, 4% glycerol, room temperature, 30 min; GST-TFs on glutathione beads, 16-mer random dsDNA library, 0.1% formaldehyde crosslink after washing; high values mean tight binding
Settings in all cases: protein: recombinant; tags: N-terminal GST; dsDNA, one strand shown
GABPA = molecular target: T1, GABPA (Homo sapiens, UniProt Q06546 1-454)
T1 sequence: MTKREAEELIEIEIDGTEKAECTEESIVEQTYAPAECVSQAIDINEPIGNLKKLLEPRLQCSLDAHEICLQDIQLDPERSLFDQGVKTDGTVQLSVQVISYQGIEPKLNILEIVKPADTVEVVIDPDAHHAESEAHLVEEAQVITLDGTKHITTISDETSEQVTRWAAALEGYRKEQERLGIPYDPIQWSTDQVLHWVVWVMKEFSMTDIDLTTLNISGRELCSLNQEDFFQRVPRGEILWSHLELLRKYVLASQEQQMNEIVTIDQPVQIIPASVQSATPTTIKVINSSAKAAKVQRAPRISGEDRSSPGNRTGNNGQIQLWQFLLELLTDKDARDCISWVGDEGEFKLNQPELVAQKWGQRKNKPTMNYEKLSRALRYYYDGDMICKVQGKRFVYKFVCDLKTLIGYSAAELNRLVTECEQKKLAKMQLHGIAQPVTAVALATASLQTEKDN
Summary of the method: (§1)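 Human transcription factors were made in yeast as GST fusions, captured on glutathione beads and barcoded with DNA. With a tag-only sample included, the pool was incubated with 200 nmole of a random double-stranded 16-mer DNA library in Tris/NaCl/DTT/glycerol buffer at room temperature for 30 min, then crosslinked with 0.1% formaldehyde after washing, ligated by proximity, amplified and sequenced. For binding signal, each hexamer's read frequency for a factor is divided by its frequency for the tag-only sample.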

EHF = molecular target: T2, EHF (Homo sapiens, UniProt Q9NZC4 1-300)
T2 sequence: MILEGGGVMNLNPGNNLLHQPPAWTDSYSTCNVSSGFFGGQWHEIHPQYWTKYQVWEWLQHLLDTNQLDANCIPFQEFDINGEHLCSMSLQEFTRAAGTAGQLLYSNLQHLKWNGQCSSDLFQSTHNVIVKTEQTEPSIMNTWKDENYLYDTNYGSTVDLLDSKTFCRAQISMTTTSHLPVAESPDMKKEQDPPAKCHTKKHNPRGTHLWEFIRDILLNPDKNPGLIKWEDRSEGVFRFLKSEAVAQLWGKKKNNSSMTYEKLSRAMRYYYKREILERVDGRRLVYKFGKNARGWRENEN
Summary of the method: as §1

SPI1 = SPI1 (Homo sapiens, UniProt P17947 1-270)
Summary of the method: as §1

ELK4 = molecular target: T3, ELK4 (Homo sapiens, UniProt P28324-2 1-405)
T3 sequence: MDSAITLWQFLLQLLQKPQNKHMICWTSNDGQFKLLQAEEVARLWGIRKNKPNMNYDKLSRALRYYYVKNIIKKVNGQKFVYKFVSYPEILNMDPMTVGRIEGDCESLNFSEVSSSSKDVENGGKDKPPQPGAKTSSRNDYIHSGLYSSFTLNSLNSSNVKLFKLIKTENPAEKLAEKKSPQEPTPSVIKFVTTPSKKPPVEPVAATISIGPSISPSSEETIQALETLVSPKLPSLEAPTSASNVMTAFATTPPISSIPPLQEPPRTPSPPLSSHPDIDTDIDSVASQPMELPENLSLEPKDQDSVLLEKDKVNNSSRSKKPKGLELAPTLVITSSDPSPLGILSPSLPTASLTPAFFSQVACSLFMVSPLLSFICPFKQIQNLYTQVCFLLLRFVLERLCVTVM
Summary of the method: as §1

ELF3 = molecular target: T4, ELF3 (Homo sapiens, UniProt P78545 1-371)
T4 sequence: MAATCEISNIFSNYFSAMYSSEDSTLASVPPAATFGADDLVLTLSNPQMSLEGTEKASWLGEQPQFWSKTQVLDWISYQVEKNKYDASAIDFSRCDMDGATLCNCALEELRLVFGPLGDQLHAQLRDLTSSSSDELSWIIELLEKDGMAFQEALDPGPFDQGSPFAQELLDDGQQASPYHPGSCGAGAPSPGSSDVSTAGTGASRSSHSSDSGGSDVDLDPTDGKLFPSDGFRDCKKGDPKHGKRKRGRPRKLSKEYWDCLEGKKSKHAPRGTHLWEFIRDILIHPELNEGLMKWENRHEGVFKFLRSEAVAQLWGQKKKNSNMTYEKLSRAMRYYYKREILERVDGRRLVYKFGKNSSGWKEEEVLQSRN
Summary of the method: as §1

ETV1 = ETV1 (Homo sapiens, UniProt P50549 1-477)
Summary of the method: as §1

ELF1 = ELF1 (Homo sapiens, UniProt P32519 1-619)
Summary of the method: as §1

ETV2 = molecular target: T5, ETV2 (Homo sapiens, UniProt O00321 1-342)
T5 sequence: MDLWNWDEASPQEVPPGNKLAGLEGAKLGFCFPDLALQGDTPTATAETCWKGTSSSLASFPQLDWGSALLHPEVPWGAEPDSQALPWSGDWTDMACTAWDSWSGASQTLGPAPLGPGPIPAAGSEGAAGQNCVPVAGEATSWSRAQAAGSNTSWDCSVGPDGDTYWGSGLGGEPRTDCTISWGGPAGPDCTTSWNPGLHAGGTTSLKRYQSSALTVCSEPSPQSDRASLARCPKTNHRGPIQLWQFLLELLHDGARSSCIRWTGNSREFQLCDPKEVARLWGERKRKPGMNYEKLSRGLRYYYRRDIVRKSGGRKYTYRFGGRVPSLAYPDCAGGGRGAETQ
Summary of the method: as §1

CRX = CRX (Homo sapiens, UniProt O43186 1-299)
Summary of the method: as §1

ETV3 = molecular target: T6, ETV3 (Homo sapiens, UniProt P41162-2 1-143)
T6 sequence: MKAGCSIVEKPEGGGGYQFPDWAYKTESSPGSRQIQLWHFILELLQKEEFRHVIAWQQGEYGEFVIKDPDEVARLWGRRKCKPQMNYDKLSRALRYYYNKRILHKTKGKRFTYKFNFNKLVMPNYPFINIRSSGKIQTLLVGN
Summary of the method: as §1

ELK3 = molecular target: T7, ELK3 (Homo sapiens, UniProt P41970 1-407)
T7 sequence: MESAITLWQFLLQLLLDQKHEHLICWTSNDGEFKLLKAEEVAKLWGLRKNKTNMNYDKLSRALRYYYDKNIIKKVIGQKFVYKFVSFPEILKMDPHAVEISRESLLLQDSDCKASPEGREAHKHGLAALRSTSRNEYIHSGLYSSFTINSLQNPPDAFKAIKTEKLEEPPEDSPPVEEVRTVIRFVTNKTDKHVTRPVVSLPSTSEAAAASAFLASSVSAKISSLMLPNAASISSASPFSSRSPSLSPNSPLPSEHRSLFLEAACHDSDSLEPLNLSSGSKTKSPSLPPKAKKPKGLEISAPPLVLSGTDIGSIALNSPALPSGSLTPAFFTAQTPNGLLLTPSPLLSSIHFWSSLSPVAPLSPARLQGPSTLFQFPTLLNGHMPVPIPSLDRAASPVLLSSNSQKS
Summary of the method: as §1

Chain of ELF1 (P32519 whole entry): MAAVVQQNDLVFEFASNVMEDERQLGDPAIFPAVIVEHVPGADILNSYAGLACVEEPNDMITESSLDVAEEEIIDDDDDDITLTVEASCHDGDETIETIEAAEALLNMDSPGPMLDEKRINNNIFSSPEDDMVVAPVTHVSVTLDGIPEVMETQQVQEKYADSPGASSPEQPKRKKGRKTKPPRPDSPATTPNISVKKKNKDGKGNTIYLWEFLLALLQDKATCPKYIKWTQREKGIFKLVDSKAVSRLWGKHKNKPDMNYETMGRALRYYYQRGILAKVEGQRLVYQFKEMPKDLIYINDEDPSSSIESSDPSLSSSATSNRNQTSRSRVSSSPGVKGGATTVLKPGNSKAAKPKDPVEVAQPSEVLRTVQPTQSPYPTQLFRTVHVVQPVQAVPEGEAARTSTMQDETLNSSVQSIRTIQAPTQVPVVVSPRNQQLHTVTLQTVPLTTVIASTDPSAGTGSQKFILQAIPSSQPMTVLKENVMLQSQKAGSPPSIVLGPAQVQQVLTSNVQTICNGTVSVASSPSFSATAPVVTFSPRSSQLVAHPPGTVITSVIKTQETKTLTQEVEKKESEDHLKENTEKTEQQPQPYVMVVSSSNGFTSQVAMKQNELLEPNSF
Chain of ETV1 (P50549 whole entry): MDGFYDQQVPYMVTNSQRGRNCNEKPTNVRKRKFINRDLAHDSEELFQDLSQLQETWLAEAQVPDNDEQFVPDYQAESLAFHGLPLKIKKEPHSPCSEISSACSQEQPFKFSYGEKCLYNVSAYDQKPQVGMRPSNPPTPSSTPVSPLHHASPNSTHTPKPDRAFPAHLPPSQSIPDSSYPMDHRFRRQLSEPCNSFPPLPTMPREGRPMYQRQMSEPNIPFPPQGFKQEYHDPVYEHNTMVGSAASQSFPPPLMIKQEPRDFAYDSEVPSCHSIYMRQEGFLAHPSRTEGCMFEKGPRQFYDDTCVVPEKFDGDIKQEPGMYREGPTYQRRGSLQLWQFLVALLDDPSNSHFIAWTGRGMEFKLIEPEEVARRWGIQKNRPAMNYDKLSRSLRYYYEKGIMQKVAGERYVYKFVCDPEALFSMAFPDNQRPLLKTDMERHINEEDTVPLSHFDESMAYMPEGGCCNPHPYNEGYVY
Chain of CRX (O43186 whole entry): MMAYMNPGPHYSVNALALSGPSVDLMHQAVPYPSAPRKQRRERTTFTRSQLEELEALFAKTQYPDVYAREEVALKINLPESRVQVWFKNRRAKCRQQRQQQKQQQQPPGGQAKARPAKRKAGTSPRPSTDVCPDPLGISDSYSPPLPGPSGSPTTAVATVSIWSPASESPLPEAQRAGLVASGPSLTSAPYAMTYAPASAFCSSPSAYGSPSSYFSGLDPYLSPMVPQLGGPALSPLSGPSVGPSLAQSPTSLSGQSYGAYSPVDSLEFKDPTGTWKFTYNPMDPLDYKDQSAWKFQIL

Sequence	binding signal (GABPA)	binding signal (EHF)	binding signal (SPI1)	binding signal (ELK4)	binding signal (ELF3)	binding signal (ETV1)	binding signal (ELF1)	binding signal (ETV2)	binding signal (CRX)	binding signal (ETV3)	binding signal (ELK3)
GTGCAA	1.02 fold enrichment (6-mer frequency, TF over GST control)	1 fold enrichment (6-mer frequency, TF over GST control)	1.06 fold enrichment (6-mer frequency, TF over GST control)	1.05 fold enrichment (6-mer frequency, TF over GST control)	1.07 fold enrichment (6-mer frequency, TF over GST control)	1.05 fold enrichment (6-mer frequency, TF over GST control)	–	–	–	–	–
TCAGTA	–	–	–	1.01 fold enrichment (6-mer frequency, TF over GST control)	1.08 fold enrichment (6-mer frequency, TF over GST control)	–	1.01 fold enrichment (6-mer frequency, TF over GST control)	1.03 fold enrichment (6-mer frequency, TF over GST control)	1.07 fold enrichment (6-mer frequency, TF over GST control)	1.03 fold enrichment (6-mer frequency, TF over GST control)	–
TGAACG	–	–	–	1.02 fold enrichment (6-mer frequency, TF over GST control)	1.16 fold enrichment (6-mer frequency, TF over GST control)	1.02 fold enrichment (6-mer frequency, TF over GST control)	1.01 fold enrichment (6-mer frequency, TF over GST control)	1.02 fold enrichment (6-mer frequency, TF over GST control)	–	–	1.06 fold enrichment (6-mer frequency, TF over GST control)
